High-throughput results from PubChem.
This is a sample that favours compounds with a hit; in the whole collection about 15% have one here.
TDP1 cell CPT: DT40-hTDP1 cell growth loss with CPT | actives 12% (n = 420,000) | chicken DT40 Tdp1-/-;hTDP1 cells + 20 nM CPT, ATP luminescence, 48 h | Potency, µM (highest dose often 46.2 µM), usual class: inhibitors | AID 686979; note: nearly all actives have a fitted effect of over 55% in size
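Chicken DT40 Tdp1-/- cells complemented with human TDP1, 400 cells/well, exposed to compounds plus 20 nM camptothecin for at least 48 h at 37 C; viability read as ATP content by CellTiter-Glo luminescence.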
ELG1 DNA repair: blocks ELG1-dependent DNA repair in HEK293T cells; Potency, µM (titrated, usually from 46.1 µM), actives largely listed as inhibitors; actives 2.3% (n = 330,000); HEK293T ELG1-luciferase reporter, luminescence, 16 h; DNA damage induced by 5-fluorouridine; note: nearly all actives have a fitted effect of over 55% in size
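Reporter activity after DNA damage by 5-fluorouridine is monitored. Compound-treated cells incubate 16 hr at 37 °C, then ONE-Glo is added for 30 min before luminescence reading.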
DT40 TDP1 no CPT: qHTS for Inhibitors of human tyrosyl-DNA phosphodiesterase 1 (TDP1): qHTS in cells in absence of CPT. AID 686978, 2013. DT40 Tdp1-/- hTDP1 cells, no CPT, ATP luminescence, 48 h. actives 15% (n = 420,000). Potency, µM (titrated, usually from 46.2 µM), actives largely listed as inhibitors; note: nearly all actives have a fitted effect of over 55% in size
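Luminescent ATP content (CellTiter-Glo) served as the growth readout. Knockout chicken DT40 cells expressing human TDP1 were exposed to compounds without camptothecin for a minimum 48 hr at 37 °C.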
ALOX12 inh: blocks human arachidonate 12S-lipoxygenase | P18054 | purified 12hLO, xylenol orange hydroperoxide absorbance | Potency, µM (top dose mostly 108 µM), usual class: inhibitors | actives 1.1% (n = 580,000)
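Purified human 12hLO at 150 nM in 25 mM Hepes, 0.01% Triton X-100, pH 7.0, preincubated 15 min at room temperature with compound. Reaction started with 40 uM arachidonic acid, 30 min at room temperature. Hydroperoxide measured by Fe-xylenol orange, 573/405 nm absorbance ratio.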
RORgamma inh: inhibitors of mouse ROR gamma transcriptional activity | Drosophila S2 Gal4-RORgamma UAS-luciferase reporter, 20 h | Potency, µM (doses to about 53.6 µM), usual class: inhibitors | actives 5.4% (n = 310,000) | AID 2551; note: nearly all actives have a fitted effect of over 60% in size
Target sequence (P51450 whole entry, looked up, the tested form may be a part): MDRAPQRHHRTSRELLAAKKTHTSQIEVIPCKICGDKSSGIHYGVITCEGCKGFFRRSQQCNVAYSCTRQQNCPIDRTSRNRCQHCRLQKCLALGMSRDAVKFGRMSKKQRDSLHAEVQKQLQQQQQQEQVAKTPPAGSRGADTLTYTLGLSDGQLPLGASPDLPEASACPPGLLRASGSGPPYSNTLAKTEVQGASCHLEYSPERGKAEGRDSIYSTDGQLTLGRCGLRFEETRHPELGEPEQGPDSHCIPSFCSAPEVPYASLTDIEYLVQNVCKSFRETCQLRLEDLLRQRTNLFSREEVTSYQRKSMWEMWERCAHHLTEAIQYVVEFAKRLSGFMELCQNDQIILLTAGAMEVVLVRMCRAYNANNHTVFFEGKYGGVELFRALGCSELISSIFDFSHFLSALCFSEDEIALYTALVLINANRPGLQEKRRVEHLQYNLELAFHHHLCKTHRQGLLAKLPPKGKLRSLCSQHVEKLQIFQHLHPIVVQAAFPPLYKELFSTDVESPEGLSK
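Luciferase reporter read in Schneider cells carrying Gal4-RORγ (mouse) and UAS-Photinus luciferase; cells given compound 1 h before 700 uM copper sulfate induction, then incubated 20 h at ambient temperature.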
Gal4-VP16 FLuc: inhibits Gal4-VP16 luciferase reporter, ROR gamma counter-screen; Drosophila S2 Gal4-VP16 UAS-luciferase, luminescence, 20 h; Potency, µM (titrated, usually from 53.6 µM), most hits filed as inhibitors; actives 3.5% (n = 310,000); AID 2546;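 note: Gal4-VP16 expression switched on by copper sulfate through the metallothionein promoter; nearly all actives have a fitted effect of over 50% in size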
A number is an active result; i = inactive; ? = inconclusive; nt = no result shown; ! = not active in a repeat; [ ] = remark or other dose. Calls come from the whole dose curve; as a rule, active = well fitted curve in the direction sought with a large enough effect; inconclusive = small, poorly fitted or top-dose-only effect, or another doubt; inactive = no such curve, though single readings can be large; an effect the other way counts as inactive or inconclusive.

SMILES	TDP1 cell CPT	ELG1 DNA repair	DT40 TDP1 no CPT	ALOX12 inh	RORgamma inh	Gal4-VP16 FLuc
C=CCn1c(O)c(C(=O)CCCCCC)c(=O)[nH]c1=O	12µM	?	8.2µM	i	i	i
Cn1c(SCC(=O)Nc2ccccc2F)nc2c([nH]c3ccccc32)c1=O	14.6µM	nt	18.4µM	i	nt	nt
Cc1ccc(C)c(NC(=O)Cn2nc(C)c3nn(-c4ccc(Cl)cc4)c(C)c3c2=O)c1	23.1µM	nt	18.4µM	?	nt	nt
CCCS(=O)(=O)Nc1ccc(=O)n2c1[C@@H]1C[C@@H](CN(C(=O)COc3ccccc3)C1)C2	nt	nt	nt	i	nt	nt
CC1=Nc2ccccc2/C1=C/c1c(O)n(C)c(=O)[nH]c1=O	?	i	?	?	i[1.91 µM]	i
CCCCN1CCC2(COC(=O)N2c2ccncc2)C1 (stereo unspecified)	nt	nt	nt	i	nt	nt
Cc1c(-c2cccc(Cl)c2)nc2ccccc2c1C(=O)N1CCC2(CC1)OCCO2	21µM	i	?	i	?	i
COc1cccc(C(c2nnnn2-c2ccc3c(c2)OCCO3)N2CCC(n3c(=O)[nH]c4ccccc43)CC2)c1OC (stereo unspecified)	2.9µM	nt	2.3µM	i	nt	nt
Cc1ccc(Nc2nnc(-c3ccc(C)c(S(=O)(=O)NCc4nc5ccccc5[nH]4)c3)c3ccccc23)cc1	?	nt	?	i	nt	nt
O=C(COc1ccc(F)cc1)N1CCN(Cc2cc(=O)n3nc(-c4ccc(F)cc4)sc3n2)CC1	nt	nt	nt	i	nt	nt
Cc1ncc2c(n1)C[C@@H]1CC[C@H]2N1C(=O)Cc1cccc(F)c1	nt	nt	nt	i	nt	nt
O=c1c2ccccc2nc(/C=C/c2cccc3ccccc23)n1-c1ccc(Cl)cc1	20.6µM	nt	25.9µM	i	nt	nt
C=CCn1c(O)c(C(C)=Nc2ccc(C(=O)OCC)cc2)c(=O)[nH]c1=O	i	i	?	5.6µM	i	i
O=C(NC[C@H]1C[C@@H]2CCN1C[C@@H]2CN1CCN(c2ccc(F)cc2)CC1)Nc1cccc(F)c1	nt	nt	nt	i	nt	nt
C=CCn1c(O)c(C(C)=NCc2cccnc2)c(=O)[nH]c1=O	i	?	i	i	i	i
O=c1c2ccccc2nc(/C=C/c2ccc([N+](=O)[O-])o2)n1-c1ccc(O)cc1	2.31µM	?	2.31µM	i	i	i
O=C1NC2C(=CC(O)C(O)C2O)c2cc3c(c(O)c21)OCO3 (stereo unspecified)	0.058µM	nt	0.092µM	i	nt	nt
CCN(CC)C(=O)c1ccc(NC(=O)COC(=O)c2ccc3nc(C)c(C)nc3c2)cc1	nt	nt	nt	i	nt	nt
Cc1ccc(C(C)C)c(OCCn2c(=O)oc3ccccc32)c1	29µM	i	?	i	10µM	?
c1nc2nc3c(c(N4CCNCC4)n2n1)CCCC3	i	i	i	nt	?	i
O=C(c1ccccc1)N1C[C@@H](c2ccc3c(c2)OCO3)[C@@H]2[C@H]1C1CCN2CC1	nt	nt	nt	i	nt	nt
Cc1ccccc1-c1ccc2n(c1=O)C[C@H]1C[C@@H]2CN(C(=O)NC2CCCCC2)C1	nt	nt	nt	i	nt	nt
CC/C(=N\Nc1ccccc1)c1c(O)[nH]c(=O)[nH]c1=O	i	4.1µM	i	?	i	i
COc1ccc(C(=O)N2CCC3(CC2)c2nccn2-c2ccccc2CN3C)c(OC)n1	nt	nt	nt	i	nt	nt
COc1ccc(-n2nnnc2C(C2CC2)N2CCC(n3c(=O)[nH]c4ccccc43)CC2)cc1 (stereo unspecified)	?	nt	?	i	nt	nt
SMILES	TDP1 cell CPT	ELG1 DNA repair	DT40 TDP1 no CPT	ALOX12 inh	RORgamma inh	Gal4-VP16 FLuc
Cc1cccc(C)c1NC1=NCCCS1	?	i	?	i	10µM!	i
COc1cc2c(cc1Oc1ccccc1)NC(=O)C21CCN(Cc2nccn2C)CC1	nt	nt	nt	i	nt	nt
COC(=O)C1=C(c2ccccc2)C[C@@H]2CC[C@H]1N2C(=O)NC1CC1	i	nt	nt	i	nt	nt
COP(=O)(OC)c1nc(-c2cccc3ccccc23)oc1N1CCOCC1	i	i	18µM	?	i	i
CC1OC(OC2CCC3(C=O)[C@H]4CCC5(C)C(C6=CC(=O)OC6)CCC5(O)[C@@H]4CCC3(O)C2)CC2OC(C)(C)OC12 (stereo partly specified)	nt	nt	nt	i	nt	nt
CN(C)S(=O)(=O)c1cccc(C(=O)N2CCC(C(=O)O)(c3ccccc3)CC2)c1	i	i	i	i	i	i
O=C(NC[C@H]1C[C@@H]2CCN1C[C@@H]2CN1CCN(c2ccccn2)CC1)Nc1ccsc1	nt	nt	nt	i	nt	nt
COCC(=O)N1CCCC(C(=O)N2CCC(C#N)(c3ccccc3)CC2)C1 (stereo unspecified)	nt	nt	nt	i	nt	nt
O=[N+]([O-])c1ccc(S(=O)(=O)N2CCn3cccc3C2c2ccccc2F)cc1 (stereo unspecified)	?	nt	16µM	?	nt	nt
Cc1ncc2c(n1)C[C@@H]1CC[C@H]2N1S(=O)(=O)c1ccc2c(c1)OCCO2	nt	nt	nt	i	nt	nt
C=CCn1c(O)c(C(C)=Nc2cccc(C(=O)O)c2)c(=O)[nH]c1=O	i	i	i	i	i	i
O=C1CNC(c2ccccc2Cl)c2cc(Br)ccc2N1 (stereo unspecified)	i	i	8.2µM	?	i	i
N#CC1(c2ccccc2)CCN(C(=O)c2cccc(-n3cnnc3)c2)CC1	nt	nt	nt	i	nt	nt
CCOC(=O)C1(c2ccccc2)CCN(CCC(=O)Nc2ccc(F)cc2)CC1	?	i	?	i	nt	nt
Cc1ccc(-c2nnc(Nc3ccc(Br)cc3)c3ccccc23)cc1S(=O)(=O)NCc1nc2ccccc2[nH]1	?	nt	23µM	i	nt	nt
CC(C)(C)NC(=O)NC(O)C(Cl)(Cl)Cl (stereo unspecified)	nt	nt	nt	i	nt	nt
CN(C)c1ccc(NC(=O)c2sc3nc4c(cc3c2N)N2CCC4CC2)cc1	nt	nt	nt	i	nt	nt
Cn1nc(-c2ccccc2)cc1[C@H]1CN2CC[C@H]1C[C@@H]2CNC(=O)N1CCOCC1	nt	nt	nt	i	nt	nt
Cc1ccccc1S(=O)(=O)N(C)C[C@@H]1OCc2ccccc2-c2c(n(C)c3ccccc23)C(=O)N([C@H](C)CO)C[C@@H]1C	16.4µM	nt	20.6µM	i	nt	nt
CC(C)COP(=O)(c1ccc(N(C)C)cc1)C(Nc1ccccc1)c1ccccc1 (stereo unspecified)	?	i	29µM	i	i	?
O=C(Nc1ccc(Br)cc1)c1cc(Br)cc(Br)c1O	i	nt	i	40µM	?	i
O=C(COc1ccc(Cl)cc1)N1CCN(C/C=C/c2ccccc2)CC1	?	i	?	i	i	i
CCCCc1ncc(CN2CCCC(C(=O)c3ccc(SC)cc3)C2)[nH]1 (stereo unspecified)	?	?	?	i	11µM	i
CCOc1ccccc1CN1C2CCC1CC(c1ccc(C)cc1)C2 (stereo unspecified)	23µM	i	18µM	i	i	i
CC(C)(O)c1cn(C[C@H]2CC3CCN2C[C@@H]3C(=O)NCc2ccco2)nn1 (stereo partly specified)	nt	nt	nt	i	nt	nt
Cc1ccccc1-n1c(O)c(/C=C2/C(c3ccccc3)=Nc3ccccc32)c(=O)[nH]c1=O	4.6µM	?	4.6µM	i	?	i
